Measured values reported in PubChem BioAssay AID651699 (Sanford-Burnham Center for Chemical Genomics, 2012).
About 2,100 (0.58%) of roughly 360,000 compounds were called active. Cut-off read from the data, not from the text of the source: active = inhibition above about 36%; inactive = the rest. Many of the other results were omitted from the sample, so actives are more common in it than they were.

Molecular target: NEDD8-conjugating enzyme Ubc12 (Homo sapiens) + NEDD8-activating enzyme E1 regulatory subunit (Homo sapiens) (UniProt P61081+Q13564)
Assay: inhibitors of cullin neddylation, primary screen, biochemical, TR-FRET, uHTS, NAE and Ubc12 (AID 651699)
Settings: at 25 µM, hits give high values

Sequence of NEDD8-conjugating enzyme Ubc12 (Homo sapiens) + NEDD8-activating enzyme E1 regulatory subunit (Homo sapiens) (P61081 whole entry, looked up): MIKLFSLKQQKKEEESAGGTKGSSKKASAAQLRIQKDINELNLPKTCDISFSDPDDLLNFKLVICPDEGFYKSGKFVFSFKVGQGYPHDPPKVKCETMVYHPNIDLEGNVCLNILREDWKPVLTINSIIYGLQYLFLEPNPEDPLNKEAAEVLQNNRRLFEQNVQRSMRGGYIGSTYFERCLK
Sequence of NEDD8-conjugating enzyme Ubc12 (Homo sapiens) + NEDD8-activating enzyme E1 regulatory subunit (Homo sapiens) (Q13564 whole entry, looked up): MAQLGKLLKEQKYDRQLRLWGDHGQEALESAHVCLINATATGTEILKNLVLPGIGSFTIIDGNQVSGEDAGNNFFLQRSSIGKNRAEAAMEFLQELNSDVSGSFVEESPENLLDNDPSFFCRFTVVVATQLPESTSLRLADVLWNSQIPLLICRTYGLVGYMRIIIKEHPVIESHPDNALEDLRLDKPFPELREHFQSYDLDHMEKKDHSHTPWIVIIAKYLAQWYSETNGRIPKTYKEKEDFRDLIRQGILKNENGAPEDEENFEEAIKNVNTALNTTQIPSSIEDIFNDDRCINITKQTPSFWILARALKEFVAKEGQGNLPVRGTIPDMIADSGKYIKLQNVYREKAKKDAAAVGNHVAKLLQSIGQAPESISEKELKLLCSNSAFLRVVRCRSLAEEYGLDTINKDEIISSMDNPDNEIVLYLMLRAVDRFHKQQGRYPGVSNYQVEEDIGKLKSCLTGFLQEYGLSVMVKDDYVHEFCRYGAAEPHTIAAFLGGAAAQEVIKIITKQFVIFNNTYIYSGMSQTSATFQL

inhibition, inactive:
O=S(=O)(Nc1ccccn1)c1cccc(S(=O)(=O)c2ccc(Cl)cc2)c1 -0.91%
NC(=O)CN1CCCC1c1ccc2c(c1)OCCO2 (configuration not stated) 0.21%
CC(C)Cn1cnc2c1c(=O)n(CC(=O)NN)c(=O)n2Cc1ccccc1 3.73%
CCCn1nc(NS(=O)(=O)c2ccc(F)cc2)c2cc3ccccc3nc21 -5.34%
COC(=O)c1ccc2nc(-c3ccc(F)cc3)c(Cc3ccc(C)cc3)n2c1 36.3%
O=C(NCC1CCCO1)c1cc2c([nH]c3ccccc32)c(-c2ccc(F)cc2)n1 (configuration not stated) 21%
O=S(=O)(NCCCN1CCOCC1)c1ccc(F)c(Cl)c1 -7.79%
CCN1CCCC1Cn1cnc2c([nH]c3cc(OC)ccc32)c1=O (configuration not stated) 1.83%
Cc1cc2cc(CN(Cc3cccs3)Cc3nnnn3CC3CCCO3)c(=O)[nH]c2cc1C (configuration not stated) 4.8%
O=C(NNC(=O)C1C2CCC(C2)C1C(=O)O)c1ccc(Cl)cc1 (configuration not stated) 2.72%
Cc1cc(C)cc(NC(=S)NCCCN2CCOCC2)c1 0.98%
COc1ccc(/C=C(/NC(=O)c2ccccc2)C(=O)Nc2cccc(C(=O)O)c2)cc1 -5.87%
O=S(=O)(NC1CC2CCC1C2)c1ccc(Cl)cc1 (configuration not stated) -2.94%
COc1cccc(/C=C/C(=O)OCC(=O)N2CCN(c3ccccc3)CC2)c1 31.1%
Cc1nn2c(=O)cc(COC(=O)c3ccc(NC(=O)C(C)(C)C)cc3)nc2s1 -2.19%
Cc1ccc(NN=Nc2nc3c([nH]2)c(=O)n(C)c(=O)n3C)cc1 1.85%
O=C(C[C@@H]1C/C=C\CCC(=O)OC[C@@H]2CCCN2C1=O)NCCO -13.4%
CC1(C)CC(=O)C2=C(C1)Nc1cc(C(=O)c3ccccc3)ccc1NC2c1ccccn1 (configuration not stated) 24.5%
CC1=CC(C)(C)N(C(=O)CSc2nnc(-c3ccccc3)o2)c2ccc(C)cc21 -0.38%
C=CCNC(=O)C1CC=CCC1C(=O)O (configuration not stated) 4.38%
CC(C)NC(=S)Nc1cccc2cnccc12 0.89%
CSCCC(NS(=O)(=O)/C=C/c1ccccc1)C(=O)N1CCC(C)CC1 (configuration not stated) 5.25%
CCC(C)(C)n1nnnc1C(c1cccs1)N1CCN(c2nc3ccccc3s2)CC1 (configuration not stated) 5%
CC(C)C1N=C2c3ccccc3N=C(SCC(=O)c3ccc(O)c(O)c3)N2C1=O (configuration not stated) -18.8%
COc1cc(F)c(C2=CC(=O)CC(C)(C)C2)cc1F -23.8%
CC(Oc1ccc(F)cc1)C(=O)Nc1ccccc1C(=O)NC1CC1 (configuration not stated) 4.37%
O=C1c2ccccc2S(=O)(=O)c2cc(N3CCN(c4ccccn4)CC3)ccc21 -31.5%
CCOc1cc(/C=N/NC(=O)c2ccncc2)cc(Br)c1O -8.9%
O=C(OCCOCn1cc(Br)c(=O)[nH]c1=O)c1ccccc1 1.74%
COc1ccc(N(CC(=O)N/N=C/c2cccs2)S(=O)(=O)c2ccc(OC)c(OC)c2)cc1 -15.8%
O=C(CN1CCN(c2ccccc2O)CC1)NC(=O)NCc1ccccc1 1.32%
CC(=O)N(c1ccc2oc(=O)sc2c1)S(=O)(=O)c1ccc(C)cc1 0.47%
O=C(c1cc2ccccc2s1)N1CCN(c2ccccn2)CC1 -7.27%
COc1cccc(NC(=O)c2nn(-c3ccc(OC)cc3OC)c(=O)c3ccccc23)c1 -9.58%
CCCCNc1nc2ccccc2nc1NS(=O)(=O)c1cccs1 19.1%
C=CCCC(=O)Nc1nc(C)c(-c2csc(Nc3ccc(Cl)cc3)n2)s1 -8.67%
Cc1cc(NC(=O)c2ccccc2C)no1 -11.1%
CC(=O)OCC(C)n1c(=O)c2ccccc2n1C(C)=O (configuration not stated) 16.7%
CC1Cc2ccccc2N1CC(=O)Nc1ccc2c(c1)OC(F)(F)O2 (configuration not stated) -5.99%
CC(C)(C)c1cc2cccnc2n1Cc1ccccc1 24.2%
COc1ccc(CCNC(=O)CCCCCNC(=O)N2CCn3c2nc2ccccc23)cc1OC 7.99%
Cc1noc(C)c1COc1cccc(C(=O)Nc2cccnc2)c1 -1.48%
CC(=O)c1ccc(NC(=O)c2ccc(-n3cncn3)c([N+](=O)[O-])c2)cc1 -41.9%
Cc1ccc2nsnc2c1NC(=O)c1ccccc1[N+](=O)[O-] -26.4%
NC(=O)C1(C(N)=O)OC1c1ccc(Cl)cc1Cl (configuration not stated) -3.19%
COc1ccc(-n2nc(C(=O)NCC(=O)N3CCN(c4ccccc4OC)CC3)c3ccccc3c2=O)c(OC)c1 6.66%
COc1ccc(N2CC(C(=O)N[C@@H](C)C(=O)N3CCCCC3)CC2=O)cc1 (some centres not stated) -5.41%
Fc1ccccc1/C=N/Nc1cc(N2CCCCC2)ncn1 9.65%
CC(=O)c1c(Nc2ccccc2)sc(C(=O)c2ccccc2)c1C 5.82%
CCCNC(=O)CCn1nc(-c2ccccc2)c2ccccc2c1=O -0.32%
CCOc1ccc2ccccc2c1/C=N/NC(=O)c1c(C)cc(C)[nH]c1=O -12.9%
COCC(=O)N(C)[C@H]1C[C@H]2c3cc(Oc4ccccc4C)ccc3CCN2C(=O)[C@H]1[C@H](C)O 2.1%
CN(CC(=O)Nc1cccc2c1CCCC2)S(=O)(=O)c1ccc(Cl)cc1 7.5%
CC(C)=CCc1ccc(O)c(=O)cc1C(C)C 1.77%
CCC(C)c1ccc(NC(=O)COC(=O)C2CCCC2)cc1 (configuration not stated) -5.48%
O=C(Nc1c(Br)cc2c(c1Br)Cc1ccccc1-2)C(F)(F)F -31.9%
COc1ccc(CC(N)c2csc(NC(=O)NC(c3ccccc3)c3ccccc3)n2)cc1 (configuration not stated) -1.83%
CN(CC(=O)Nc1cccc(F)c1)C(=O)C1CC(=O)N(CCc2ccccc2)C1 (configuration not stated) -1.18%
COc1ccc(C2C(C(C)=O)=C(O)C(=O)N2CCc2c[nH]c3ccccc23)cc1 (configuration not stated) -15.3%
CN(C(=O)COC(=O)c1cc(-c2ccco2)nc2ccccc12)C1CCS(=O)(=O)C1 (configuration not stated) -19.8%
CC(=O)NC1CCN(CC(=O)Nc2nccs2)CC1 -3.21%
C=CCOC(=O)C1=C(C)N=C2SCCC(=O)N2C1/C=C/c1ccccc1OC (configuration not stated) -7.53%
O=C1Nc2ccc([N+](=O)[O-])cc2C1=Nc1cccc(CO)c1 -19.4%
CN(CC(=O)Nc1ccc(F)c(F)c1F)C(=O)C1CC(=O)N(C2CCCC2)C1 (configuration not stated) 1.3%
O=C(Cn1nnc(-c2ccccc2)n1)N/N=C/c1ccc(-c2ccc(Cl)cc2)o1 28.8%
CCOc1ccc(C2c3[nH]c4ccccc4c3CCN2Cc2cccn2-c2ncccn2)cc1 (configuration not stated) 16.1%
COc1ccccc1-c1cc(NC(C)=O)c2ncc(-c3ccc(F)cc3)n2c1 38.6%
O=C(CSc1ccc(/C=N/NC(=O)c2cccc(F)c2)o1)Nc1ccccc1 -3.46%
O=C(CCN1C(=O)C2C3CCC(C3)C2C1=O)Nc1ccc(Cl)cc1Cl (configuration not stated) 5.46%
O=C(NCCc1ccc(F)cc1)c1n[nH]c2ccccc12 9.02%
CC(=O)Nc1cc(-c2ccc(N3CCN(C)CC3)cc2)cn2c(-c3cccc(C(=O)N(C)C)c3)cnc12 0.78%
CC(C)CN(C(=O)COC(=O)c1ccc(Cl)c(N)c1)c1c(N)n(Cc2ccccc2)c(=O)[nH]c1=O 30.6%
CN(Cc1ccccc1)C(=O)CCC1CCN(C(=O)c2ccco2)CC1 6.05%

inhibition, active:
Cc1ccc2cc(C#N)c(NCCNC(=S)NCCCN3CCOCC3)nc2c1 50.7%
CCOC(=O)c1cc(C(C)C)sc1NC(=O)COC(=O)c1nccnc1N 45.2%
Cc1cccn2c(=O)c3cc(C(=O)NCCN4CCOCC4)c(=N)n(Cc4cccnc4)c3nc12 68.3%
O=C1c2cccc3cccc(c23)N1CN1CCN(c2ccccn2)CC1 38.1%
O=C(c1cc(-c2ccco2)nc2ccccc12)N(Cc1nnc(-c2ccc(Cl)cc2)o1)C1CC1 38.9%
Nc1nnnn1CC(=O)N/N=C/c1ccc(-c2cccc(Cl)c2)o1 49.1%
S=c1[nH]nc(/C=C/c2ccccc2)o1 40.5%
COc1ccc2oc(C(=O)OCC(=O)N(CC(C)C)c3c(N)n(Cc4ccccc4)c(=O)[nH]c3=O)c(C)c2c1 44.4%
COc1cccc(C2CC(c3cccs3)=NN2C(=O)CSC2=NCCS2)c1OC (configuration not stated) 47.3%
CCOC(=O)c1cnc2nc(SCc3ccccc3Cl)[nH]n2c1=O 36.4%
COC(=O)C1=CN(Cc2ccc(OC)cc2)C=C(C(=O)OC)C1c1ccc(O)c(OC)c1 40.7%
COC(=O)C1=CN(C)C=C(C(=O)OC)C1c1ccc(Cl)cc1Cl 42.5%
CCOc1ccc2[nH]c(=O)c(CN(Cc3nnnn3Cc3ccccc3)CC3CCCO3)cc2c1 (configuration not stated) 48%
COc1cc2cc(C(=O)N/N=C/c3cccc(OC)c3OC)[nH]c2cc1OC 40.2%
CC(=O)Oc1c(C(=O)c2nnc(C)o2)c(=O)n(Cc2ccccc2)c2ccccc12 40%
O=C(NNC(=S)NC1CC2CCC1C2)c1ccc(Cl)cc1 (configuration not stated) 62.7%
COc1cccc(/C=C/C(=O)OCC(=O)N2CCCc3ccccc32)c1 40.6%
CC(C(=O)NC1CCCCC1)N1C(=O)c2cccc3cccc1c23 (configuration not stated) 39.6%
O=c1c2c(nc3cc(-c4cccc(Cl)c4)[nH]n13)CCCC2 40.3%
